In PubChem BioAssay AID588690 (Broad Institute, 2011):
In all, about 2,400 compounds went through this assay and fewer than 10 were called active. Not shown: some 1% with an inconclusive outcome.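 Rule for the calls: active = highest replicate activation at or above 34% and every replicate reaching that threshold; inconclusive = meets only one of the two criteria; inactive = meets neither criterion.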 The list is a sample of the results.

molecular target: Protein FosB (Mus musculus) (UniProt P13346); test: activators of mouse delta FosB DNA binding, confirmation, biochemical, fluorescence polarization, TAMRA-CDK5 oligo, cherry-picked samples (AID 588690); conditions: purified delta FosB, at 24.9 µM, active compounds read high, normalised: neutral wells 0, positive control 100;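 note: higher polarization means more probe DNA bound by delta FosB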
Sequence (P13346 whole entry, looked up): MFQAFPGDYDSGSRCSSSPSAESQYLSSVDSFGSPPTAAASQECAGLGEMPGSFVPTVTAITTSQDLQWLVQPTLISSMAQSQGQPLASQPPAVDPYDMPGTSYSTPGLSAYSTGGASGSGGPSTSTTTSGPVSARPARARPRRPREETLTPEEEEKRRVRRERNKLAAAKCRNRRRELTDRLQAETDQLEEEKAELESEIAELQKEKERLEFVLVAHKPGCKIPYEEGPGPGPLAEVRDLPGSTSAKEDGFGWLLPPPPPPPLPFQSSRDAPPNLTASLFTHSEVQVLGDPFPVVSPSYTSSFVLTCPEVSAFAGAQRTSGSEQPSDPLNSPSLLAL

| SMILES | activation |
| --- | --- |
| O=C(Nc1ccc(Br)cc1)c1cc(S(=O)(=O)Nc2ccccn2)ccc1Cl | 0.723% (inactive) |
| COc1cccc(CNC(=O)c2nnn(CC(=O)Nc3cc(Cl)ccc3C)c2N)c1 | 5.89% (inactive) |
| Cc1ccc2nc(-c3ccccn3)cc(C(=O)Nc3ccc4c(c3)OCO4)c2c1 | 5.01% (inactive) |
| CN(C)CC(O)COc1ccc(C(C)(C)c2ccc(OCC(O)CN(C)C)cc2)cc1 (stereo unspecified) | 3.1% (inactive) |
| O=C(Cn1cc(-c2nnnn2-c2ccc(Cl)cc2)c(=O)c2ccccc21)c1ccccc1 | 0.385% (inactive) |
| CCn1c(=O)c2cc(C(=O)Nc3cccc(C(C)=O)c3)sc2c2ccccc21 | 8.7% (inactive) |
| CC(=O)Nc1ccc(C(=O)CSc2nnc(Cc3ccccc3)o2)cc1 | 1.84% (inactive) |
| O=C(N/N=C/c1cccc(O)c1)c1cc2c(ccc3ccccc32)o1 | -5.62% (inactive) |
| CC(=O)c1ccc(NC(=O)C2CC(=O)Nc3nc4ccccc4n32)cc1 (stereo unspecified) | -4.9% (inactive) |
| CCCCn1c(N)c(N(CCC(C)C)C(=O)COC(=O)c2ccc(CC)cc2)c(=O)[nH]c1=O | 0.0735% (inactive) |
| Cc1sc2nc(CSCC(=O)Nc3c(Cl)cccc3Cl)[nH]c(=O)c2c1C | -0.487% (inactive) |
| COc1cccc(NC(=O)Cn2c3ccc(F)cc3c3nc4n(c(=O)c32)CCS4)c1 | -5.72% (inactive) |
| COc1ccc(-c2cc3n(n2)CCc2nc4ccccc4n2-3)cc1 | 6.36% (inactive) |
| O=C(COC(=O)c1ccc(S(=O)(=O)N2CCc3ccccc3C2)cc1)NC(=O)NCc1ccco1 | -0.464% (inactive) |
| O=c1c2ccccc2oc2nc(C3CCCCC3)n(Cc3ccco3)c(=O)c12 | -1.5% (inactive) |
| Cc1ccc2nc(NC(=O)C3CCN(S(=O)(=O)c4ccc5c(c4)oc(=O)n5C)CC3)sc2c1 | -11.8% (inactive) |
| COC(=O)c1sc2ncccc2c1OCc1ccc(Cl)cc1Cl | -1.37% (inactive) |
| O=C(N/N=C/c1ccco1)c1ccc(NC(=O)C2CC2)cc1 | -0.767% (inactive) |
| O=C1c2cccc3cccc(c23)C(=O)N1c1cccc(O)c1 | 3.04% (inactive) |
| COc1cc2[nH]c(=O)n(Cc3ccc(C(=O)NC4CCN(Cc5ccccc5)CC4)cc3)c(=O)c2cc1OC | 0.608% (inactive) |
| Cc1ccc(-c2cc(C(=O)N/N=C/C=C/c3ccccc3)n[nH]2)o1 | 2.21% (inactive) |

| SMILES | activation |
| --- | --- |
| COc1ccccc1NC(=O)C1=C(C)Nc2nnnn2C1c1cccc(Br)c1 (stereo unspecified) | 5.03% (inactive) |
| Nc1nonc1-n1nnc(C(=O)N/N=C/c2ccc(Cl)cc2)c1-c1ccc2c(c1)OCO2 | 1.91% (inactive) |
| COC(=O)c1ccc(C23CC4(C2)[C@H](CN(Cc2cccnc2)[C@@H]4c2ccccc2)C3c2ccc(Cl)nc2)cc1 (stereo partly specified) | -13.4% (inactive) |
| COc1ccc(C(=O)Nc2c(N)nc(SCC(=O)Nc3ccc(C(C)=O)cc3)[nH]c2=O)cc1 | 5.95% (inactive) |
| COc1ccc(NC(=O)CCC(=O)Nc2nnc(C3CCCCC3)s2)cc1 | 3.71% (inactive) |
| COc1ccc(C(=O)n2nc(-c3ccc(Cl)cc3)nc2N)cc1OC | 0.58% (inactive) |
| N#Cc1c(N)nc2c3c(sc(=N)c2c1N)NC(=O)CC3c1ccccc1Cl (stereo unspecified) | 3.21% (inactive) |
| Cc1ccc(NC(=O)COc2ccc(/C=N\NC(=O)c3cccnc3)cc2)cc1C | 5.95% (inactive) |
| CCOc1ccccc1NC(=O)Cn1nnc(C(=O)NCc2cccs2)c1N | 2.5% (inactive) |
| CCOc1ccc2nc(N(CCN(C)C)C(=O)c3ccc4ccccc4c3)sc2c1 | -2.94% (inactive) |
| COc1ccccc1CNC(=O)Cn1c(=O)oc2cc(Cl)ccc21 | 5.98% (inactive) |
| O=C(Cc1ccc(-n2c(=O)c3sccc3n(Cc3ccc(F)cc3)c2=O)cc1)NCc1ccco1 | 7.21% (inactive) |
| COc1ccc(/C=C/C(=O)Nc2ccc(C34CC5CC(CC(O)(C5)C3)C4)cc2)cc1OC | 5.41% (inactive) |
| COc1ccc(Nc2nc(NCc3ccco3)nc(N/N=C/c3ccccc3Cl)n2)cc1 | 2.55% (inactive) |
| Cc1ccc(-c2cc(C(=O)NCc3cn(C)nc3C)c3cc(Br)ccc3n2)cc1 | -0.3% (inactive) |
| Cc1cccc(C(=O)Nc2ccccc2-c2nnn(CC(=O)Nc3ccc4c(c3)OCCO4)n2)c1 | -0.9% (inactive) |
| COC(=O)c1scc(C)c1NC(=O)CSc1ccc(Cl)cc1 | 4.2% (inactive) |
| CC[C@@H](C)[C@@H]1CN([C@@H](C)CN2CCC[C@H]2CN2C(N)=NC[C@H]2C(C)C)C(=N)N1CCc1ccc(Cl)c(Cl)c1 | -6.51% (inactive) |
| Cc1ccccc1NC(=O)c1ccc(COc2ccc3c(C)cc(=O)oc3c2)cc1 | 1.47% (inactive) |
| Cc1nnc(NC(=O)Nc2ccc(Cl)c(Cl)c2)s1 | 0.165% (inactive) |
| NC(=O)NC(=O)CSc1nc2cc([N+](=O)[O-])ccc2n1-c1cccc(C(F)(F)F)c1 | 3.51% (inactive) |

| SMILES | activation |
| --- | --- |
| O=C(Cn1cnc2c(nnn2Cc2ccc(F)cc2)c1=O)NCc1ccc2c(c1)OCO2 | 3.1% (inactive) |
| O=C(Nc1ccccc1)c1ccc(NC(=O)c2cccs2)cc1 | 6.7% (inactive) |
| COC(=O)c1nc2n(n1)C(c1ccc([N+](=O)[O-])cc1)C(C(=O)Nc1ccc(Cl)cc1)=C(C)N2 (stereo unspecified) | 2.9% (inactive) |
| COc1ccc(/C=C/C(=O)Nc2c(C)nn(C)c2C)cc1COc1ccc(Br)cc1 | 5.31% (inactive) |
| CCCOc1ccc(C(=O)C(CCC(CNCC)C(=O)c2ccc(OCCC)cc2)CNCC)cc1 (stereo unspecified) | 4.31% (inactive) |
| COc1ccc(CC(=O)Nc2ccc(C(=O)NC(C)(C)C)cc2)cc1 | -6.76% (inactive) |
| CC(=O)Nc1ccc(S(=O)(=O)NCC(=O)OCc2cc(=O)oc3ccc4ccccc4c23)cc1 | -1.24% (inactive) |
| O=C(CN1C(=O)c2cccc3cccc1c23)Nc1ccccc1 | 5.42% (inactive) |
| O=C(COc1coc(CN2CCN(c3ccccc3F)CC2)cc1=O)N1CCc2ccccc21 | -0.869% (inactive) |
| CCOc1ccc(-n2c(SCC(=O)Nc3ccc(OC)cc3)nc3sc4c(c3c2=O)CCN(C)C4)cc1 | -0.551% (inactive) |
| C#CCOCCOCCOCCNc1nc(N2CCN(C(=O)C(Cc3ccc(O)cc3)n3cc(C(N)CC(C)C)nn3)CC2)nc(N2CCN(C(=O)C(Cc3ccc(O)cc3)n3cc(C(N)C(C)CC)nn3)CC2)n1 (stereo unspecified) | 2.47% (inactive) |
| CN(C)CCN(C(=O)CN1C(=O)c2ccccc2C1=O)c1nc2cc3c(cc2s1)OCCO3 | 0.813% (inactive) |
| Cc1ccc(NC(=O)COc2ccc(/C=C3/NC(=O)NC3=O)cc2)cc1 | 2.85% (inactive) |
| O=C(Nc1cccnc1Cl)c1cc(-c2ccccc2O)on1 | -0.741% (inactive) |
| CCOC(=O)C1=C(O)/C(=C/c2ccc(OCC(=O)Nc3ccc(C)cc3)cc2)N=C1C | 3.13% (inactive) |
| c1ccc(C[C@H]2CNCCN2CCC23CC4CC(CC(C4)C2)C3)cc1 | 2.28% (inactive) |
| COc1ccc(CNC(=O)c2nnn(CC(=O)Nc3cc(C)cc(C)c3)c2N)cc1 | 3.37% (inactive) |
| Cc1ccc(S(=O)(=O)N2CCC(Oc3ccc(-n4cnnn4)cc3)CC2)cc1 | -4.91% (inactive) |
| Cn1cccc1/C=C1\SC(=O)N(CC(=O)Nc2ccc(F)cc2)C1=O | 0.105% (inactive) |
| COc1ccc(/C=C/C(=O)OCC(=O)N2CCN(S(=O)(=O)c3ccc(C)cc3C)CC2)cc1OC | -0.0445% (inactive) |
| O=C(Cn1nnc(-c2ccc3c(c2)OCO3)n1)NCc1ccco1 | -2.21% (inactive) |

| SMILES | activation |
| --- | --- |
| Nc1nc(SCC(=O)Nc2cc(C(F)(F)F)ccc2Cl)[nH]c(=O)c1NC(=O)c1ccco1 | -8.35% (inactive) |
| O=C(N/N=C/c1cccc(Br)c1)c1ccc(N2CCCC2=O)cc1 | 3.06% (inactive) |
| Nc1ccc(C(=O)OCC(=O)NC2CCCc3ccccc32)cc1[N+](=O)[O-] (stereo unspecified) | 0.712% (inactive) |
| COc1ccc(Br)cc1C(=O)NC(=S)Nc1cc(-c2nc3ccccc3[nH]2)ccc1C | -0.0125% (inactive) |
| COc1cccc(OCc2cc(/C=N/NC(=O)c3nc(Cl)c(Cl)c(N)c3Cl)ccc2OC)c1 | 1.13% (inactive) |
| Cc1cc(C)c2nc3nc(C)cc(C)c3c(N)c2c1 | 0.483% (inactive) |
| O=C(Nc1ccccc1)Nc1nnc(COc2ccccc2F)s1 | -9.71% (inactive) |
| Cc1ccc(OCC(=O)Nc2ccccc2C(=O)NC2CC2)cc1C | 1.23% (inactive) |
| COc1ccc(-c2cc(=O)c3c(O)cc(O[C@@H]4O[C@H](CO[C@@H]5O[C@@H](C)[C@H](O)[C@@H](O)[C@H]5O)[C@@H](O)[C@H](O)[C@H]4O)cc3o2)cc1O | 0.468% (inactive) |
| O=C(Nc1ccc(S(=O)(=O)N2CCc3ccccc3C2)cc1)c1ccccc1 | 6.54% (inactive) |
| NC(N)=Nc1nc2ccc(Br)cc2c(=O)[nH]1 | -0.0365% (inactive) |
| Cc1cc(NC(=O)Nc2c[nH]c(=O)[nH]c2=O)ccc1Br | 7.25% (inactive) |
| CCN1CCN(c2cc3nc(C)n(Cc4ccccc4)c(=O)c3cc2NC(=O)c2ccccc2F)CC1 | 3.66% (inactive) |
| C=CCn1c(=NC(=O)c2ccc(S(=O)(=O)N3CCCC3)cc2)sc2cc(NC(C)=O)ccc21 | 2.06% (inactive) |
| CS(=O)(=O)c1ccc(-c2nnn(CC(=O)Nc3ccc4c(c3)OCCO4)n2)cc1 | 2.96% (inactive) |
| CC(=O)Nc1ccc(NC(=O)COc2ccccc2C(=O)Nc2cccc(Cl)c2Cl)cc1 | -3.31% (inactive) |
| Cn1c(=O)oc2cc(S(=O)(=O)N3CCC(C(=O)Nc4ccc(OC(F)(F)F)cc4)CC3)ccc21 | 3.32% (inactive) |
| Cc1ccc(C(=O)NNC(=O)c2cc3cc4ccccc4nc3s2)cc1 | -0.255% (inactive) |
